By AC50 is commonly meant the concentration at which the activity in the assay is half-maximal.

Outcome and AC50 data for 26 molecules are collected here from PubChem BioAssay (EPA / NIEHS).

Each structure is given as a SMILES string. Records with an inconclusive call do not appear. The source holds several records for some structures; these can differ, active in one and inactive in another. The source made the active and inactive calls. The calls were made as follows: active = hit-call score of the fitted dose curve at least 0.9, where 1 is the maximum; inconclusive = response in the unintended direction; inactive = score below 0.9.

This experiment can be described thus: CCTE_Shafer_MEA_acute_AB: CCTE's Alamar Blue Assay for Cytotoxicity in the Neural Acute Assay, Shafer Lab (AID 2284069).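 Also: active compounds lower the viability signal compared with DMSO wells.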 On the procedure: CCTE_Shafer_MEA_acute assay is conducted using Axion Biosystems 48 well microelectrode array (MEA) plates and Maestro recording system. Each well of the MEA plate contains a grid of 16 microelectrodes embedded in the culture surface. Electrically active cells, such as neurons, can be cultured over the electrodes, and electrical activity in these cells can be recorded extracellularly. The spontaneous firing of neurons is captured from each electrode on a microsecond timescale providing both temporally and spatially precise data. […] The CCTE_Shafer_MEA_acute assay uses primary cultures of rat cortical neurons. As these cultures mature over time, neural networks develop functional activity and form cohesive networks in which electrical activity can be highly coordinated. Baseline 40-minute recordings are made on days post-plating 13 or 15, followed by a secondary 40-minute recording after chemical exposure.CCTE_Shafer_MEA_acute_AB is a component of the CCTE_Shafer_MEA_acute assay. It measures the resazurin reduction using fluorescence.Data from the assay component CCTE_Shafer_MEA_acute_AB was analyzed into 1 assay endpoint. This assay endpoint, CCTE_Shafer_MEA_acute_AB, was analyzed in the positive analysis fitting direction relative to DMSO as the negative control and baseline of activity. Using a type of viability reporter, loss-of-signal activity can be used to understand cell viability.
Metabolic activity was determined using the CellTiter Blue (CTB) assay (Promega Cat. #8081), following the manufacturer's instructions with the following modifications. Following the removal of the 50 uL sample for the LDH assay, 450 uL of media was removed from each well and replaced with 200 uL of fresh media containing a 1:6 dilution of CTB reagent for the determination of metabolic activity. Fluorescence was measured in a Fluorostar Optima fluorimeter using an excitation wavelength of 544 nm and an emission wavelength of 590 nm.
On the technique in general: The colour change of resazurin is a common sign of viable cells or microbes.
For `CC(C)N(C(=O)SCC(Cl)=C(Cl)Cl)C(C)C`, the call was inactive.
As to `CC(=NC#N)N(C)Cc1ccc(Cl)nc1`, the molecule was called inactive.
Consider `CCc1cnc(C2=NC(C)(C(C)C)C(=O)N2)c(C(=O)O)c1` (configuration not stated), for which the molecule was called inactive.
`Cc1ccn2nc(S(=O)(=O)Nc3c(F)cccc3F)nc2n1`: the result was inactive.
The same measure, in the same setting: the result for `N#CSCSC#N` reads “inactive”; that for `CN(C)NC(=O)CCC(=O)O`, “inactive”.
Consider `CCOP(=S)(OCC)Oc1ccc2c(C)c(Cl)c(=O)oc2c1`, for which the molecule was classed as inactive.
For `CC[C@H](C)[C@H]1O[C@]2(C=C[C@@H]1C)C[C@@H]1C[C@@H](C/C=C(\C)[C@@H](O[C@H]3C[C@H](OC)[C@@H](O[C@H]4C[C@H](OC)[C@@H](NC)[C@H](C)O4)[C@H](C)O3)[C@@H](C)/C=C/C=C3\CO[C@@H]4[C@H](O)C(C)=C[C@@H](C(=O)O1)[C@]34O)O2`, the result was inactive and the AC50 was 20 µM (active).
On to `CCOC(=O)CC(SP(=O)(OC)OC)C(=O)OCC` (configuration not stated), for which the outcome was inactive.
With `CCOP(=O)(NC(C)C)Oc1ccc(SC)c(C)c1` (configuration not stated), the call was inactive.
Regarding `Nc1c(Cl)cc([N+](=O)[O-])cc1Cl`, the molecule was called inactive.
With `FC(F)C(F)(F)OCC(Cn1cncn1)c1ccc(Cl)cc1Cl` (configuration not stated), the molecule was called inactive.
In the case of `CSC1=N[C@@](C)(c2ccccc2)C(=O)N1Nc1ccccc1`, the call was inactive.
As to `C[N+]1(C)CCCCC1`, the call was inactive.
Regarding `COc1cc(OC)nc(Sc2cccc(Cl)c2C(=O)O)n1`, the result was inactive.
Regarding `CON=C(C(=O)OC)c1ccccc1CON=C(C)c1cccc(C(F)(F)F)c1`, the molecule was called inactive.
`O=[N+]([O-])c1cc(C(F)(F)F)c(Cl)c([N+](=O)[O-])c1Nc1ncc(C(F)(F)F)cc1Cl`: the outcome was inactive.
Take `C[Si](Cn1cncn1)(c1ccc(F)cc1)c1ccc(F)cc1`: the call was inactive.
As to `COP(=O)(OC)C(O)C(Cl)(Cl)Cl` (configuration not stated), the result was inactive.
As for `CCOP(=S)(Oc1cnc(C(C)(C)C)nc1)OC(C)C` (configuration not stated), the outcome was inactive.
Regarding `CC1=NNC(=O)N(/N=C/c2cccnc2)C1`, the molecule was called inactive.
As for `COP(=O)(NC(C)=O)SC` (configuration not stated), the molecule was classed as inactive.
Regarding `CN(C)[C@@H]1C(=O)C(C(N)=O)=C(O)[C@@]2(O)C(=O)C3=C(O)c4c(O)cccc4[C@@](C)(O)[C@H]3[C@H](O)[C@@H]12`, the result was inactive.
Still for that read-out and setting: the result for `CC(COc1ccc(Oc2ccccc2)cc1)Oc1ccccn1` (configuration not stated) reads “inactive”; that for `C=C(C)[C@H]1Cc2c(ccc3c2O[C@@H]2COc4cc(OC)c(OC)cc4[C@@H]2C3=O)O1`, “inactive”; that for `CCCOCC(=Nc1ccc(Cl)cc1C(F)(F)F)n1ccnc1`, “inactive”.
